Source: PubChem BioAssay (NCATS)
Several values for one entry are separate records, joined by “and”; a condition that tells them apart may be missing. Equal values may be shown once. Inconclusive results are not listed. Where a call stands in place of a potency, no number is given. The source holds several records for some structures; these can differ, active in one and inactive in another. Activity calls are given as the source filed them. Unless noted, calls come from the whole dose curve.

How the values were obtained:
[1] = molecular target: Ubiquitin carboxyl-terminal hydrolase 1 (Homo sapiens) (UniProt O94782); assay: Inhibitors of USP1/UAF1: Pilot qHTS (AID 504865; active = well fitted inhibition curve with a large enough effect;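 note: rhodamine fluorescence freed from ubiquitin-rhodamine substrate followed over time; top concentration of the series differs between compounds; nearly all actives have a fitted effect of over 35% in size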)
Outline: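 USP1/UAF1 complex (1nM) preincubated with compound 15 min at room temperature, then Ub-Rho substrate (150nM final) added. Fluorescence read kinetically at 480/540 nm, 6 reads every 60 seconds. Buffer: 50mM HEPES pH 7.8, 0.5mM EDTA, 0.1 mg/ml BSA, 1mM TCEP, 0.01% Tween-20.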

[2] = molecular target: Estrogen receptor (Homo sapiens) (UniProt P03372); assay: qHTS assay for small molecule antagonists of estrogen receptor alpha signaling (AID 588513; active = well fitted curve in the direction sought with a large enough effect in the signal ratio, with a control signal flat, not every such curve was filed as active; the % refers to the signal ratio)
Outline: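 ER-alpha-UAS-bla GripTite HEK 293 cells in medium with 2% charcoal/dextran-treated FBS were preincubated 4 h at 37 C, dosed with compound (1:2 titration), stimulated with 0.5nM 17-beta-estradiol for 18 h, then read by CCF4 beta-lactamase fluorescence.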

[3] = molecular target: Estrogen receptor (Homo sapiens) (UniProt P03372); assay: qHTS assay for small molecule agonists of estrogen receptor alpha signaling (AID 588514); note: nearly all actives have a fitted effect of over 70% in size
Outline: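 EC50 and efficacy came from Hill fits of beta-lactamase reporter signal (CCF4 dye, 2 h at room temperature) scaled between DMSO and 20 nM 17-beta-estradiol. Agonist mode: HEK293 ER-alpha-UAS-bla cells in charcoal/dextran-stripped serum medium, 18 h compound exposure at 37 C.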

[4] = molecular target: Glucocorticoid receptor (Homo sapiens) (UniProt P04150); assay: qHTS assay for small molecule agonists of glucocorticoid receptor signaling (AID 588532; active = well fitted curve in the direction sought with a large enough effect in the signal ratio, with a control signal flat; the % refers to the signal ratio); settings: HeLa MMTV-bla, beta-lactamase ratio, agonist, 18 h; stronger effect = higher value; percent of dexamethasone control, DMSO zero
Outline: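 HeLa GRE-bla reporter cells; 18 h compound exposure at 37 C; 2 h CCF4 loading at room temperature; fluorescence at 460 and 530 nm; EC50 by Hill equation.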

[5] = molecular target: Glucocorticoid receptor (Homo sapiens) (UniProt P04150); assay: qHTS assay for small molecule antagonists of glucocorticoid receptor signaling (AID 588533; active = well fitted inhibition curve with a large enough effect in the signal ratio, with a control signal flat, not every such curve was filed as active; the % refers to the signal ratio)
Outline: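 Antagonist-mode qHTS: compound titrations added to GRE-bla HeLa cells, then dexamethasone 2 nM final; 18 h, 37 C. CCF4 FRET fluorescence normalized to dexamethasone and DMSO; IC50 from Hill fit.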

[6] = molecular target: Peroxisome proliferator-activated receptor gamma (Homo sapiens) (UniProt P37231); assay: qHTS assay for small molecule agonists of peroxisome proliferator-activated receptor gamma signaling (AID 588536; active = well fitted curve in the direction sought with a large enough effect in the signal ratio, with a control signal flat, not every such curve was filed as active; the % refers to the signal ratio)
Outline: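 Cells were plated and held 6–6.5 h at 37 C, then compounds were added as a titration series. After a further 16 h, CCF4 dye was loaded for 2 h at room temperature and emission at 460/530 nm recorded.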

[7] = molecular target: Vitamin D3 receptor (Homo sapiens) (UniProt P11473); assay: qHTS assay for small molecule antagonists of vitamin D receptor signaling (AID 588541);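 note: receptor activated by calcitriol during compound treatment; series mostly up to about 77 µM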
Outline: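 VDR-UAS-bla HEK293T cells in 2% charcoal-stripped FBS were stimulated with 1-alpha,25-dihydroxyvitamin D3 (3 nM final) plus compound for 16 h at 37 C. The beta-lactamase CCF4 readout was normalized to 50 nM agonist and DMSO, and Hill fits gave IC50.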

[8] = molecular target: Vitamin D3 receptor (Homo sapiens) (UniProt P11473); assay: qHTS assay for small molecule agonists of vitamin D receptor signaling (AID 588543)
Outline: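 GeneBLAzer VDR-UAS-bla HEK293T cells in 2% charcoal-stripped FBS medium were dosed with compound titrations for 16 h at 37 °C; CCF4 β-lactamase readout (405 nm ex, 460/530 nm em). EC50 and efficacy from Hill fits, normalized to 50 nM calcitriol (100%) and DMSO (0%).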

[9] = molecular target: Bile acid receptor (Homo sapiens) (UniProt Q96RI1); assay: qHTS assay for small molecule antagonists of farnesoid X receptor signaling (AID 588526); note: potency is the fitted concentration of half-maximal effect
Outline: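 Antagonist mode: titrated compounds tested against chenodeoxycholic acid stimulation (normalized to 50 uM CDCA and DMSO) in GeneBLAzer HEK293T cells for 16 h. Beta-lactamase read by CCF4 fluorescence; IC50 from Hill fits.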

[10] = molecular target: Peroxisome proliferator-activated receptor delta (Homo sapiens) (UniProt Q03181); assay: qHTS assay for small molecule agonists of peroxisome proliferator-activated receptor delta signaling (AID 588534)
Outline: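 Agonist-mode beta-lactamase reporter readout (CCF4 dye, 2 h at RT) after 18 h at 37 °C exposure to a titration; Hill-equation fitting gave EC50 and maximal response.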

[11] = qHTS assay for small molecule antagonists of peroxisome proliferator-activated receptor delta signaling (AID 588535; active = well fitted inhibition curve with a large enough effect in the signal ratio, with a control signal flat, not every such curve was filed as active; the % refers to the signal ratio;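 for max response: cells co-treated with a PPAR-delta agonist as stimulator during compound exposure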); settings: HEK293T PPARd-UAS-bla, beta-lactamase FRET ratio, 18 h; 460 nm channel
Outline: (§1)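 Fluorescence from CCF4-loaded GeneBLAzer PPAR-delta-UAS-bla HEK293T cells (2 hrs RT loading) quantified reporter inhibition after an 18 hr, 37 C compound exposure across a titration.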

[12] = molecular target: Peroxisome proliferator-activated receptor delta (Homo sapiens) (UniProt Q03181); assay: as above
Outline: as §1

[13] = molecular target: Peroxisome proliferator-activated receptor gamma (Homo sapiens) (UniProt P37231); assay: qHTS assay for small molecule antagonists of peroxisome proliferator-activated receptor gamma signaling (AID 588537; active = well fitted inhibition curve with a large enough effect in the signal ratio, with a control signal flat, not every such curve was filed as active; the % refers to the signal ratio; note: potency is the fitted concentration of half-maximal effect)
Outline: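 Fluorescence at 460 and 530 nm (405 nm excitation) reported beta-lactamase cleavage of CCF4 after 2 h room-temperature loading. HEK293 reporter cells in 1% charcoal/dextran-treated FBS had received compound and rosiglitazone for 16 h.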

[14] = molecular target: DNA dC->dU-editing enzyme APOBEC-3G (Homo sapiens) (UniProt Q9HC16); assay: qHTS for inhibitors of Vif-A3G interactions: Validation (AID 588379; active = well fitted inhibition curve with a large enough effect)
Outline: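 Yellow fluorescence (Ex 488, Em 500-530) of Vif-coexpressing HeLa A3G-eYFP cells, scanned by Acumen cytometer, reports blocked A3G degradation. Cells plated at 700/well overnight at 37 deg C before compound addition, then a further overnight compound incubation at 37 deg C.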

[15] = molecular target: Androgen receptor (Homo sapiens) (UniProt P10275); assay: qHTS assay for small molecule agonists of androgen receptor signaling (AID 588515; active = well fitted curve in the direction sought with a large enough effect in the signal ratio, with a control signal flat; the % refers to the signal ratio); settings: AR-UAS-bla HEK293, beta-lactamase ratio, agonist 16 h; stronger effect = higher value
Outline: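 Stimulation of an AR-responsive β-lactamase reporter in GripTite HEK293 cells was measured after 16 h compound exposure at 37 °C, via CCF4 fluorescence after 2 h RT. EC50 from Hill fits, normalized to R1881 at 30 nM.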

[16] = molecular target: Androgen receptor (Homo sapiens) (UniProt P10275); assay: qHTS assay for small molecule antagonists of androgen receptor signaling (AID 588516; active = well fitted curve in the direction sought with a large enough effect in the signal ratio, with a control signal flat, not every such curve was filed as active; the % refers to the signal ratio)
Outline: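 AR-UAS-bla-GripTite HEK 293 cells (2000/well, 5 h at 37 C) received compound titrations, then R1881 at 10 nM final; after 16 h at 37 C, CCF4 dye 2 h RT, beta-lactamase fluorescence read; IC50 from Hill fits.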

Ubiquitin carboxyl-terminal hydrolase 1 (Homo sapiens), sequence (O94782 whole entry, looked up): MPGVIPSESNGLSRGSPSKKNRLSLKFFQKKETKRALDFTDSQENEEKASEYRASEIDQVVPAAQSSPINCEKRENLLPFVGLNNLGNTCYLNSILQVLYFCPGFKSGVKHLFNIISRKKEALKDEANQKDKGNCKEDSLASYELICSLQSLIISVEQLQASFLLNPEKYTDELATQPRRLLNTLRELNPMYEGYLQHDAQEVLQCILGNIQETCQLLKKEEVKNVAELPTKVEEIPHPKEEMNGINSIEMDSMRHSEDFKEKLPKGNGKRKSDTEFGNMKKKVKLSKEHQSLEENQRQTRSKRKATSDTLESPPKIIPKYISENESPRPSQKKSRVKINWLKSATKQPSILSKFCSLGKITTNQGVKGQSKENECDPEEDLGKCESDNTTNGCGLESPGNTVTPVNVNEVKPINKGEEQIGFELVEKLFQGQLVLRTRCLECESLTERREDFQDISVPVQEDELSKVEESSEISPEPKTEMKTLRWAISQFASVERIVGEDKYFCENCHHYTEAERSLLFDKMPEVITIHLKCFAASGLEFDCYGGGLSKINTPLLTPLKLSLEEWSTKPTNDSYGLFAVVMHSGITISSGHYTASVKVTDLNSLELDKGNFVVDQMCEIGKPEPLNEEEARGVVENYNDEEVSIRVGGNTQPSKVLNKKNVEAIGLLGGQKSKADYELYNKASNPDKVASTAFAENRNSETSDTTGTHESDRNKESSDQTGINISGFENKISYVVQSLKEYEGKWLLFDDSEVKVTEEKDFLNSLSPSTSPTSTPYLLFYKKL
Peroxisome proliferator-activated receptor delta (Homo sapiens), sequence (Q03181 whole entry, looked up): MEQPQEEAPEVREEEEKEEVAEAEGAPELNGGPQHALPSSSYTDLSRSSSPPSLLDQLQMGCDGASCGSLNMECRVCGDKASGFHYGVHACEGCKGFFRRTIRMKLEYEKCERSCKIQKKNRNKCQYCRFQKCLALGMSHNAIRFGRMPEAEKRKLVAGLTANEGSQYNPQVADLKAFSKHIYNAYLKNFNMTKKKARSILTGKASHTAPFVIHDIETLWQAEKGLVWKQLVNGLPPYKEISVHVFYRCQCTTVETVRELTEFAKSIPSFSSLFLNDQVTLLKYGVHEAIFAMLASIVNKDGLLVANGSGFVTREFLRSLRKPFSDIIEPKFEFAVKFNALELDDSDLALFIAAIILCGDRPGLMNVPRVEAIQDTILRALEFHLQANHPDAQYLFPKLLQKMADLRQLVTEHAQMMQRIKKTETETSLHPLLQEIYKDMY
Vitamin D3 receptor (Homo sapiens), sequence (P11473 whole entry, looked up): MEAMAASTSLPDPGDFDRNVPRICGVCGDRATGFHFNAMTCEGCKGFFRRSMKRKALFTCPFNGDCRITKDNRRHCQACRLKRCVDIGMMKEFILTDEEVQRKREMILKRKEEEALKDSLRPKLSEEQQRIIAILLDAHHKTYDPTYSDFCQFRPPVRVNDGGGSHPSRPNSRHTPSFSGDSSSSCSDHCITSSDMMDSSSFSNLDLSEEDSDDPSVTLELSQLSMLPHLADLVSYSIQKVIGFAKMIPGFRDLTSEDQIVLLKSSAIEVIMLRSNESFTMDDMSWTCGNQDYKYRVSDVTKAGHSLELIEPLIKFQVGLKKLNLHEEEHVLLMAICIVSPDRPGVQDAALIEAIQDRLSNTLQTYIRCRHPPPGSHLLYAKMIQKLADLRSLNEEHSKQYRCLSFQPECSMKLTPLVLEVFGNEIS
Glucocorticoid receptor (Homo sapiens), sequence (P04150 whole entry, looked up): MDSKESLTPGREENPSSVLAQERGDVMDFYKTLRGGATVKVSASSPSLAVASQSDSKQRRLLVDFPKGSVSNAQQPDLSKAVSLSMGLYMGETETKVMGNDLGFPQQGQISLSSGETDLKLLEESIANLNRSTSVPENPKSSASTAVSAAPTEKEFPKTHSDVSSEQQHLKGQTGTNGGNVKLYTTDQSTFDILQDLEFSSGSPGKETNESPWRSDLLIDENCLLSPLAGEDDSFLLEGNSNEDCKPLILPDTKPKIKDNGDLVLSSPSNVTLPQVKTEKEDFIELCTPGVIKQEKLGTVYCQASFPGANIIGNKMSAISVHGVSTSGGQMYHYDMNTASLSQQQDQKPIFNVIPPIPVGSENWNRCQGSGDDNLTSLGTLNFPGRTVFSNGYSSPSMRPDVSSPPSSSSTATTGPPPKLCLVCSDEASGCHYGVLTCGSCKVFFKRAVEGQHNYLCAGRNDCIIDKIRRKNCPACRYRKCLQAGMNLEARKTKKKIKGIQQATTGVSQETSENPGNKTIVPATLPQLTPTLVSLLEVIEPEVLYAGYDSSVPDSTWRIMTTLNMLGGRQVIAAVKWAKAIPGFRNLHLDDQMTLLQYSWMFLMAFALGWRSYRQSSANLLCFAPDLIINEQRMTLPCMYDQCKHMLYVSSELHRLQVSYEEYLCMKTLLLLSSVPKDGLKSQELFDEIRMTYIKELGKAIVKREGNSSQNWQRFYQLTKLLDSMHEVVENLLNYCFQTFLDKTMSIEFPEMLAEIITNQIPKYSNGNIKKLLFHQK
Bile acid receptor (Homo sapiens), sequence (Q96RI1 whole entry, looked up): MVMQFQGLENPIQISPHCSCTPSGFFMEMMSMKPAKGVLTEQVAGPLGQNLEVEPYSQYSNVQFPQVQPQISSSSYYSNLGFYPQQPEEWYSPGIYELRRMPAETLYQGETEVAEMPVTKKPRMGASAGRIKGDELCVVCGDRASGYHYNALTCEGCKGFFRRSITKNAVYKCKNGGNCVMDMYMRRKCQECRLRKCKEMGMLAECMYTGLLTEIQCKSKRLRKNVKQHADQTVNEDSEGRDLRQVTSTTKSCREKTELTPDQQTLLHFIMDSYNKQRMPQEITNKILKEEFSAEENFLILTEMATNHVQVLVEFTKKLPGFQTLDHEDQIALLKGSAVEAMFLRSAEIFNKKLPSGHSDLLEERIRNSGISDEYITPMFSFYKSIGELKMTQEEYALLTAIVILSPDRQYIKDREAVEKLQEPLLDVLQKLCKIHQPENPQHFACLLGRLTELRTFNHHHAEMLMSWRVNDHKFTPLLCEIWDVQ
Estrogen receptor (Homo sapiens), sequence (P03372 whole entry, looked up): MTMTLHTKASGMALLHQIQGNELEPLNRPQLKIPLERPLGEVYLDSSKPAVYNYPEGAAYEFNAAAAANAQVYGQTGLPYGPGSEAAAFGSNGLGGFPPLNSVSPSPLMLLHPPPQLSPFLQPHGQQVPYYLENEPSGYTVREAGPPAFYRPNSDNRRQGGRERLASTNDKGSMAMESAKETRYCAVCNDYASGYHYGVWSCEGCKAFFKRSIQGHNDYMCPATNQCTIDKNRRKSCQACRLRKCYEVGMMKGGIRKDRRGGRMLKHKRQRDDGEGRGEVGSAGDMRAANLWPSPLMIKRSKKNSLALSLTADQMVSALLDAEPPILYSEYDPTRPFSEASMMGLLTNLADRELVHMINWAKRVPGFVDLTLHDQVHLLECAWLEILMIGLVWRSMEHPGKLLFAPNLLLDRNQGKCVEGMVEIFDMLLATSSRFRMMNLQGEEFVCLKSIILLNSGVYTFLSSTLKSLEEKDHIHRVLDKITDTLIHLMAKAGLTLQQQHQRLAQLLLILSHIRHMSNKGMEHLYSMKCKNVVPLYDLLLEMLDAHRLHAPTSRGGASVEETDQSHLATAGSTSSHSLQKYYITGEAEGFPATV
Androgen receptor (Homo sapiens), sequence (P10275 whole entry, looked up): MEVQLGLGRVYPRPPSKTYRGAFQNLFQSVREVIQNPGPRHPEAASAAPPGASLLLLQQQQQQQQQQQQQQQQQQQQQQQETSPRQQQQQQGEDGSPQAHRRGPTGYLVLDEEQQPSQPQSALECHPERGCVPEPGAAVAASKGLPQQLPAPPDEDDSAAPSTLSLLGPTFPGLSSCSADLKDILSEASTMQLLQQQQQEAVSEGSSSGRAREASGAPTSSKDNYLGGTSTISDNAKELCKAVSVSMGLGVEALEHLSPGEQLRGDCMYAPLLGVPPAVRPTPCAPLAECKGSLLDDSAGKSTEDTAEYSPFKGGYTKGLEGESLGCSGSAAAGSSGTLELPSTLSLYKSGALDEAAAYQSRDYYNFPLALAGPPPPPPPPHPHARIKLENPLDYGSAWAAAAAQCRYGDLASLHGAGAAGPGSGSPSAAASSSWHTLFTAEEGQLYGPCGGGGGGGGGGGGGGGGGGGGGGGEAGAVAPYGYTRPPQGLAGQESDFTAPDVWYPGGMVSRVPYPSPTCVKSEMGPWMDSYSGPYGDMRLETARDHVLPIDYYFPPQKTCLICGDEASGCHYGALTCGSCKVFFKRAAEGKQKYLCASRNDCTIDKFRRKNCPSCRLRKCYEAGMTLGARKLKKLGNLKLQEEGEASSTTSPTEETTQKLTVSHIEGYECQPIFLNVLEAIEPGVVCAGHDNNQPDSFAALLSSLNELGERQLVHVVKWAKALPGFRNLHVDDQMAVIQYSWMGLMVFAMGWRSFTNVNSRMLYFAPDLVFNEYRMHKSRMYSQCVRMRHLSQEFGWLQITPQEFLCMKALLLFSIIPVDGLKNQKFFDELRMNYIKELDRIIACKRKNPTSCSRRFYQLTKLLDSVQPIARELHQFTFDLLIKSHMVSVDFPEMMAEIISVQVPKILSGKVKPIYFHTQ
Peroxisome proliferator-activated receptor gamma (Homo sapiens), sequence (P37231 whole entry, looked up): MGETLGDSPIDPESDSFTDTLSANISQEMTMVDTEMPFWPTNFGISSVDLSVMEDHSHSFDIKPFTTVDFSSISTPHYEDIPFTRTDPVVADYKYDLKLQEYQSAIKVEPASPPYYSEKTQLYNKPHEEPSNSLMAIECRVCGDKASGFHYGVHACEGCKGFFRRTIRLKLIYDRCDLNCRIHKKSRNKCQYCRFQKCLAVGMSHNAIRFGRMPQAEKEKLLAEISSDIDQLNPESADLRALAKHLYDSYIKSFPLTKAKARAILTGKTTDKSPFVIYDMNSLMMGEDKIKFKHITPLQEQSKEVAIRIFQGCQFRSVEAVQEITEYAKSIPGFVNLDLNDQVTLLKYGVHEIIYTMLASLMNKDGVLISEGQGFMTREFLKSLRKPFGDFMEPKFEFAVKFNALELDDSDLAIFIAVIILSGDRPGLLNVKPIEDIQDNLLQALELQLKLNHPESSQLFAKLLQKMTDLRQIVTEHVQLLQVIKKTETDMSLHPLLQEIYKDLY

S=C=S
Potency [1]: inactive
Potency [2]: inactive
Potency [3]: inactive
activation [4]: 1.7% (inactive)
Potency [5]: inactive
outcome [6]: inactive
Potency [7]: inactive
outcome [8]: inactive

C[CH2][Hg][S]c1ccccc1C(=O)O
Potency [9]: 8.91 µM (active)

CCCCCl
Potency [1]: inactive
Potency [9]: inactive
activation [4]: 5.23% (inactive)
Potency [5]: inactive
outcome [10]: inactive
max response [11]: 7.66%
outcome [12]: inactive
outcome [6]: inactive
Potency [7]: inactive
outcome [8]: inactive

COC1=CC(=O)O[C@@H](/C=C/c2ccccc2)C1
Potency [9]: inactive
activation [4]: -2.27% (inactive)
Potency [5]: inactive
outcome [6]: inactive
Potency [13]: inactive
Potency [7]: inactive
outcome [8]: inactive

O=C1C[C@@H]2OCC=C3CN4CC[C@]56c7ccccc7N1[C@H]5[C@H]2[C@H]3C[C@H]46
outcome [6]: inactive
Potency [13]: inactive

O=c1ccc2[nH]cc(C3=CCNCC3)c2[nH]1
outcome [14]: inactive

ClCC1CO1 (stereo not given)
Potency [1]: inactive
Potency [2]: inactive
Potency [3]: inactive
activation [4]: -9.3% (inactive)
Potency [5]: inactive
outcome [10]: inactive
outcome [6]: inactive
Potency [13]: inactive
Potency [7]: inactive
outcome [8]: inactive

CC(C)(C)c1cc(O)ccc1O
Potency [1]: inactive
Potency [9]: inactive
activation [4]: 4.46% (inactive) and 3.75% (inactive) and 5.49% (inactive)
Potency [5]: inactive
outcome [10]: inactive
max response [11]: 24.1%
outcome [12]: inactive
Potency [13]: inactive and 44.7 µM (active)

CCCCCCCCOC(=O)c1ccccc1C(=O)OCCCCCCCC
Potency [1]: inactive
Potency [2]: inactive
activation [15]: 20.2% (inactive) and 9.55% (inactive)
outcome [16]: inactive
Potency [9]: inactive
outcome [10]: inactive
max response [11]: 13.7% and -2.08%
outcome [12]: inactive
outcome [6]: inactive
Potency [13]: inactive
Potency [7]: inactive
outcome [8]: inactive

Oc1cc(Cl)c(Cl)cc1Cl
Potency [1]: inactive
outcome [6]: inactive
Potency [13]: inactive

O=Cc1ccco1
Potency [1]: inactive
outcome [10]: inactive
Potency [7]: inactive
outcome [8]: inactive

COCC(C)N(C(=O)CCl)c1c(C)csc1C (stereo not given)
Potency [1]: inactive
Potency [3]: inactive
Potency [9]: inactive
activation [4]: -2.08% (inactive)
Potency [5]: inactive
outcome [10]: inactive
Potency [13]: 39.8 µM (active)
outcome [8]: inactive

N#CN
Potency [1]: inactive
Potency [2]: inactive
Potency [3]: inactive
activation [4]: -6.37% (inactive)
outcome [10]: inactive
max response [11]: 20.7%
outcome [12]: inactive
outcome [6]: inactive
Potency [13]: inactive
Potency [7]: inactive
outcome [8]: inactive

O=c1[nH]c(=O)n(Cl)c(=O)n1Cl
Potency [1]: inactive
activation [4]: 26.8% (inactive)
Potency [5]: inactive
outcome [6]: inactive
Potency [13]: inactive
